According to ChEMBL document CHEMBL4513216, “Probing the Open Global Health Chemical Diversity Library for Multistage-Active Starting Points for Next-Generation Antimalarials” (ACS Infect Dis, 2020):
In all, about 69,000 compounds went through this assay and about 8,600 (12%) showed an effect of 50% or more. Many of the other results were omitted from the sample, so strong results are more common in it than they were.

Tested on: Plasmodium berghei
Assay: Screen against P. berghei liver stage (PbLuc), transformed with Luciferase, at 10uM
Type: functional, HepG2
Settings: tested at 10 uM

| SMILES | INHIBITION |
| --- | --- |
| CC(=O)N(Cc1ncc(C(C)C)o1)C1CCN(Cc2cc(C)no2)C1 (stereo unspecified) | 13.95% |
| O=C(NC1CCCOc2cc(Cl)ccc21)c1ccc(=O)[nH]n1 (stereo unspecified) | -10.9% |
| CN(C)CCN1CCC2[C@@H]1CCN2Cc1ccc2c(c1)OCO2 (stereo partly specified) | -9.74% |
| Cc1cc(=O)n2nc(CNc3cc(Cl)ccc3C)nc2[nH]1 | 39.2% |
| CN1CCN(C(=O)CCCc2ccccc2)CC(O)(Cn2cccn2)C1 (stereo unspecified) | 26.65% |
| Cc1cccc(CN2C[C@@H]3COC[C@]3(CNC(=O)c3ccno3)C2)n1 | -30% |
| Cc1cn[nH]c1C1COCCN1Cc1ccsc1 (stereo unspecified) | 25.15% |
| CCN1CCC(CNC(=O)c2cc(Cl)c[nH]2)CC1 | 7.39% |
| CC(C)Cc1ccc(S(=O)(=O)Nc2ccc(=O)n(C)c2)cc1 | 88.5% |
| CCc1noc(CN(C)Cc2ccc(N3CCCCC3)cc2)n1 | 61.8% |
| CC(C)Cn1nccc1NC(=O)CN1CCOC(Cn2cccn2)C1 (stereo unspecified) | 23.4% |
| CC(C)c1csc(C2CCCN(C(=O)c3ncccn3)C2)n1 (stereo unspecified) | 31.9% |
| CN(Cc1c(F)cccc1Cl)C(=O)Cn1cnc(C#N)n1 | 28.7% |
| CCCn1ncc(C(=O)N2CCN(C3CCCC3)CC2)c1C | -39.2% |
| Cc1c(S(=O)(=O)N2CCCC2c2nnc(-c3ccsc3)o2)cnn1C (stereo unspecified) | 0.4% |
| CCCc1nc(NCCc2ccccc2)c2c(n1)c(C)nn2CC | 43.7% |
| CC1(C(=O)NCc2cc(F)cc(F)c2)CCOCC1 | 37.5% |
| CN(C)C(=O)CN1CCCC12CCCN(c1ncc(F)cn1)C2 (stereo unspecified) | 8.31% |
| Cc1cc(N2CCCC2c2cc(Nc3cnccn3)nc(C)n2)ncn1 (stereo unspecified) | -50.2% |
| Cc1cc(C)n(C2CN(CC(=O)N(C)Cc3ccco3)C2)n1 | 39.7% |
| O=C(c1cc(Cl)c2c(c1)OCO2)N1CCN(c2ncccn2)CC1 | 15.4% |
| CSCC(=O)N(C)Cc1cnn(-c2ccc(F)cc2)c1 | 13% |

| SMILES | INHIBITION |
| --- | --- |
| OCC1(NCc2cnc(-c3ccsc3)s2)CCOCC1 | -11.7% |
| CCC1CN(CC(=O)NCC(C)C)CCO1 (stereo unspecified) | 30.9% |
| CC(C(=O)NCc1ccc(N2CCCCC2)nc1)S(C)(=O)=O (stereo unspecified) | 9.54% |
| CC(C)n1c(C(=O)N2CCCC2)nc2c1CCN(C)C2 | 9.79% |
| Cn1c(C2CCCN2C(=O)c2cn(CCN)nn2)nc2ccccc21 (stereo unspecified) | 28% |
| Cc1cc(N2CCN(C(=O)Cc3c(C)nc(C)[nH]c3=O)CC2)cc(C)n1 | 14.9% |
| Cc1cc(C)c(C(=O)N2CCOC(CCN(C)C)C2)o1 (stereo unspecified) | -5.12% |
| OC(COCc1cccs1)CN1CCc2c(ncn2C2CC2)C1 (stereo unspecified) | 2.97% |
| c1ccc(Cn2cc3c(n2)C(CNCc2ccco2)OCC3)nc1 (stereo unspecified) | -4.86% |
| Cc1cnc(NC(=O)N2CCCCCC2)s1 | -9.54% |
| CC(O)c1cccc(OCc2ccon2)c1 (stereo unspecified) | 74.3% |
| Cc1nccn1C1CCCN(C(=O)c2ccc3c(c2)COC3)C1 (stereo unspecified) | 57.8% |
| CCc1ccccc1CNC(=O)CNC(=O)C(C)(C)C | -11.5% |
| CC(C)c1nnc2n1CCN(Cc1nc3c(F)cccc3[nH]1)C2 | -65% |
| CC(OCC1CC1)C(=O)NCc1ccc(Cn2ccnc2)cc1 (stereo unspecified) | 30.1% |
| CCOc1cc(Cl)ccc1CNC(=O)N(C)CC(C)(C)O | 25.2% |
| O=C1COC2(CCN(Cc3ccoc3)CC2)CN1c1ccsc1 | 52.9% |
| CS(=O)(=O)c1ccc(NC(=O)NCCC2=CCCCC2)cc1 | -165% |
| CCCS(=O)(=O)N1CCCN(CCCOC)CC1 | -13.6% |
| O=C(c1ccc(-c2ccccc2)[nH]c1=O)N1CCN(C2CC2)CC1 | 32.8% |
| FC1(F)CCN(Cc2cccnc2)CC12CCN(c1ccccc1)C2 (stereo unspecified) | 92.8% |
| O=C(c1ccccn1)N1CCC2(CC1)COC(COCC1CC1)C2 (stereo unspecified) | 23.5% |

| SMILES | INHIBITION |
| --- | --- |
| Cc1ccc(Cl)cc1NCc1nc2[nH]c(C)c(C)c(=O)n2n1 | 18.3% |
| Cc1cnn(CC2CN(Cc3csc(C4CCCC4)n3)CCO2)c1 (stereo unspecified) | -6.44% |
| Cc1nc(CNC(=O)c2cc(COc3cccc(F)c3)[nH]n2)n[nH]1 | 10.1% |
| Cc1nc(C)n(CC2CN(Cc3cc(C#N)ccc3F)CCO2)n1 (stereo unspecified) | 51.1% |
| O=C(c1ccncc1F)N1C[C@@H]2CC[C@H]1CN(Cc1cccnc1)C2 | 22.7% |
| Cn1cc(CN2CC[C@@H]3[C@@H]2CCN3Cc2ccc3c(c2)OCO3)cn1 | 60.5% |
| Cc1ccc(CNC(=O)Nc2nccs2)cn1 | -31.8% |
| Cc1[nH]c(=O)[nH]c(=O)c1CN1CCCC(CCc2ccccc2F)C1 (stereo unspecified) | 19.7% |
| Cc1ccc(NC(=O)C2CSCN2C(=O)c2ccncc2)c(C)c1 (stereo unspecified) | 16.1% |
| Cc1noc(C)c1CNCC1CNc2ccnn2C1 (stereo unspecified) | 39.3% |
| CCc1n[nH]c(C2CN(C(=O)CCc3cscn3)CCO2)n1 (stereo unspecified) | 7.42% |
| c1ccn(Cc2noc3c2CN(Cc2ccsc2)CC3)c1 | 49.1% |
| CC[C@@]1(O)CCN(C(=O)c2ccc(-n3cnnc3)cc2)C[C@H]1O | 20.6% |
| CC(C)Nc1cc(N2CCCC3(CN(C)C(=O)O3)C2)ncn1 (stereo unspecified) | 17.4% |
| COc1ccc(NC(=O)COc2nn(C)c3nc(C)cc(C)c23)cn1 | 22.8% |
| CN(C)c1ccc(CN(CCCn2ccnc2)Cc2c[nH]cn2)cc1 | 80.2% |
| O=C(CC1C=CCC1)N1CCc2ncnc(NCc3ccon3)c2CC1 (stereo unspecified) | 34.5% |
| CCc1nnc2n1CCN(Cc1cccc3c1OCCO3)C2 | 50.35% |
| COc1cccc(-n2c(C)cc(C(=O)NCCCC(N)=O)c2C)c1 | -5.25% |
| CCOC(=O)[C@]12CCCN(Cc3ccco3)C[C@H]1CN(CCN(C)C)C2 | -0.182% |
| Cc1cc(NC(=O)CCN2CCCC2Cn2cccn2)no1 (stereo unspecified) | 31.9% |
| Cc1ccc(S(=O)(=O)c2ncccc2CN2CCCCC2)cc1 | 45.2% |

| SMILES | INHIBITION |
| --- | --- |
| Cc1ccsc1C(=O)Nc1ccc(N2CCC(O)CC2)c(C#N)c1 | 96.1% |
| CCc1nc(CCNS(=O)(=O)c2cccc(C(=O)N(C)CC)c2)cs1 | 55.4% |
| COc1cccc(S(=O)(=O)N2CCCc3c(OC)nn(C)c3C2)c1 | 18.5% |
| CCNc1nnc(SCc2nnc(C(C)(C)C)o2)s1 | -7.93% |
| COc1cc(N2C[C@H]3CN(CC(=O)N(C)C)C(=O)[C@H]3C2)ncn1 | 42.3% |
| CCSCCNC(=O)Nc1cc(C(=O)N2CCOCC2)ccc1Cl | 36.9% |
| Cc1ccc(CNCC2Cn3nncc3CO2)o1 (stereo unspecified) | 43.9% |
| CC(=O)N1CCO[C@@H]2CN(C(=O)c3cc(C)oc3C)CC[C@@H]2C1 | 26.2% |
| C[C@@H]1C[C@@H]2CCN(Cc3ccncc3)C[C@H]2O1 | 15.9% |
| Cc1ccc(CN(CCCn2ccnc2)Cc2c[nH]cn2)s1 | 41.5% |
| CC(Cn1cccn1)NC(=O)C1=Cc2ccccc2OC1 (stereo unspecified) | -40.7% |
| O=C(Cn1cc(-c2ccccc2)ncc1=O)Nc1nnc[nH]1 | 13% |
| CNc1cc(C)nc(C2COCCN2CCc2ccccc2)n1 (stereo unspecified) | -2.9% |
| Cc1cccc(C2CCCN2C(=O)CCS(C)(=O)=O)c1C (stereo unspecified) | -8.84% |
| CCCNc1ccc(C(=O)NCCc2cccc(OC)c2)cn1 | 25.3% |
| N#CCCN(C(=O)CCc1cscn1)c1ccc2c(c1)OCCO2 | -7.46% |
| CC(C)c1nc(C2CCCN(c3nccc(N4CCCC4)n3)C2)no1 (stereo unspecified) | 23.1% |
| OC(COc1ccccc1)CN1CCN(c2nccs2)CC1 (stereo unspecified) | 27.7% |
| CCCc1noc(CCC(=O)N2CCCC2Cn2cc(C)cn2)n1 (stereo unspecified) | -13.5% |
| Cc1cc(C)cc(Nc2nc(C)cc(=O)n2CC(=O)NC(C)C)c1 | 34.6% |
| c1ccc2c(Cc3nnc([C@H]4CCNC4)o3)c[nH]c2c1 | 65.6% |
| Cc1nc(C2CCCN2C(=O)CCc2ccc(F)cc2)ncc1C(N)=O (stereo unspecified) | 43.6% |

| SMILES | INHIBITION |
| --- | --- |
| Cc1[nH]ccc1C(=O)Nc1cccc(CN2CCC(O)CC2)c1 | -4.74% |
| COCC1CN(C(=O)c2cccs2)Cc2nccn2C1 (stereo unspecified) | 67.5% |
| Cc1noc(C)c1-c1ccnc(C2CCNCC2)c1 | 67.7% |
| O=C(CCc1ccsc1)NC1CCN(c2cccc(F)c2)CC1 | 59.3% |
| O=C(NCC1CC1)C1CCC2(CCN(C(=O)c3cccs3)CC2)O1 (stereo unspecified) | -14.7% |
| O=C(NCC1CCS(=O)(=O)C1)N(Cc1ccccn1)C1CC1 (stereo unspecified) | 4.1% |
| Cc1cccc(CN2CCOC3(COCCN(CCN(C)C)C3)C2)n1 (stereo unspecified) | 48.4% |
| Cc1cccc(N2CC[C@H]3CO[C@H](CN(C)Cc4ccco4)[C@H]3C2)n1 | 46.4% |
| CC(=O)N1CCN(c2ccnc(C)n2)CC(COc2ccccc2)C1 (stereo unspecified) | 1.11% |
| FC(F)CN1CCC(NCCc2ccc(-n3cccn3)cc2)CC1 | 6.83% |
| CC(C)(C)c1ncc(CNc2ccccc2Cn2cncn2)s1 | 60.6% |
| CCOCCN(CCOCC)c1nc(C)nc2sccc12 | 69.7% |
| Nc1cc2c(nn1)CCN(C(=O)Cc1ccc3c(c1)CCCC3)C2 | 8.4% |
| CCN(Cc1c(F)cccc1Cl)c1cc(C2CCNCC2)nc(C)n1 | 39.6% |
| CC(C(=O)NCCN1CCOCC1)n1cncn1 (stereo unspecified) | -2.33% |
| CC(=O)N1[C@@H](C(=O)NCC2CC2)C[C@@H]2CN(Cc3ccco3)C[C@@H]21 | 11.6% |
| Cc1ccsc1C(=O)N1Cc2ncn(C)c2C(COCC2CC2)C1 (stereo unspecified) | 11.4% |
| Cc1cnc(N2C[C@@H]3[C@@H](C2)OCC(=O)N3CCN(C)C)nc1 | 73.3% |
